Compound activity deposited in PubChem by The Scripps Research Institute Molecular Screening Center.
Compounds with a hit are over-represented: about 0.84% of the library has one in this group of screens.
NR5A2 inv ag: LRH-1 (NR5A2) inverse agonists, primary screen, cell-based, luminescence, HEK293T, StAR-luciferase reporter; Nuclear receptor subfamily 5 group A member 2 (Homo sapiens), O00482; LRH-1 transfected, 24 h; inhibition, % at 3.6 µM; 360,000 tested, 0.13% active;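 active means inhibition above the mean inhibition of all tested compounds plus 3 SD, cut at about 73% in these data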;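 further: 0% = DMSO wells and 100% = reporter-only cells lacking LRH-1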
COUP-TFII inh: NR2F2 transcriptional activity inhibitors, primary screen, cell-based, luciferase reporter, HEK293T, luminescence. HEK293T NGFI-A luciferase reporter. inhibition, % at 8.6 µM. 370,000 tested, 0.7% active. AID 686940, 2013;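 active means inhibition above a per-plate cutoff, mean inhibition of test wells between control levels plus 3 SD, cut at about 38% in these data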;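 further: cells cotransfected with COUP-TFII expression vector driving the NGFI-A reporter; 0% = median of COUP-TF2 test wells and 100% = reporter-only cells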
NCOA3 inh: SRC3 coactivator transcriptional activity inhibitors, primary screen, cell-based, luminescence. HEK293 GAL4-SRC3 luciferase reporter. inhibition, % at 3.6 µM. 360,000 tested, 0.17% active. AID 588352, 2011;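 active means inhibition above a per-campaign cutoff, the mean of all compounds plus 3 SD, cut at about 60% in these data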;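 further: 0% = DMSO-treated cells and 100% = gossypol-treated cells at 36 µM; higher means less SRC3-driven luciferase light from the GAL4 reporter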
NCOA2 inhibitor: inhibition of GAL4-SRC2 driven luciferase reporter, primary screen, SRC2 inhibitor project, cell-based, luminescence; inhibition, % at 9 µM; HEK293 GAL4-SRC2 luciferase reporter; 370,000 tested, 0.17% active; AID 651957, 2012;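 active means inhibition above the mean inhibition of all tested compounds plus 3 SD, set per campaign, cut at about 52% in these data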;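 further: 0% = DMSO treated cells and 100% = cells given Gossypol at 36 µM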
NCOA1 inh: SRC1 coactivator transcriptional activity inhibitors, primary screen, cell-based, luminescence. Nuclear receptor coactivator 1 (Homo sapiens), Q15788. 360,000 tested, 0.12% active. inhibition, % at 3.6 µM. AID 588354, 2011. HEK293 GAL4-SRC1 luciferase reporter;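 active means inhibition above the campaign mean plus 3 SD, with each screening campaign given its own cutoff, cut at about 60% in these data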;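 further: 0% = DMSO treated cells and 100% = gossypol at 36 µM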
VP16 Luc counter: Gal4-VP16 luciferase reporter inhibitors, counter-screen for COUP-TFII antagonist project, cell-based, luminescence, HEK293; shares compounds with COUP-TFII inh; inhibition, % at 8.5 µM; 2,500 tested, 25% active; in the data active means inhibition above about 13%
NR2F2 inh conf: NR2F2 transcriptional activity inhibitors, confirmation, cell-based, luciferase reporter, HEK293, triplicate; shares compounds with COUP-TFII inh; HEK293 NGFI-A luciferase reporter, luminescence; inhibition, % at 8.5 µM; 2,500 tested, 45% active; AID 687008, 2013;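 active means mean inhibition over three repeats above a set limit taken from the earlier primary screen, cut at about 38% in these data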;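 further: 100% = cells given the luciferase reporter alone without the COUP-TF2 vector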
Numbers without * were called inactive.

For O=C(Nc1ccc(CN2CCOCC2)cc1)c1ccc(-c2cccc(Cl)c2)o1 the results were NR5A2 inv ag -9, COUP-TFII inh 62*, NCOA3 inh 16, NCOA2 inhibitor -3, NCOA1 inh 3, VP16 Luc counter -18 and NR2F2 inh conf -6.
COC(=O)[C@]12C[C@H](CC(=O)N3CCCC3)C(=O)N(Cc3ccccc3)C1=C[C@H](C(C)(C)C)O[C@@H]2C was read as COUP-TFII inh 4 and NCOA2 inhibitor 12.
`COc1ccc(-c2ocnc2C(=O)NCc2nn(-c3ccccc3)nc2C)cc1` gave NR5A2 inv ag 15, COUP-TFII inh 60*, NCOA3 inh 19, NCOA2 inhibitor 27, NCOA1 inh 26, VP16 Luc counter 3 and NR2F2 inh conf 41*.
`Cc1ccc(C(=O)Nc2nc3ccccc3[nH]2)cc1` gave NR5A2 inv ag 0, COUP-TFII inh 49*, NCOA3 inh 7, NCOA2 inhibitor 50, NCOA1 inh 4, VP16 Luc counter -20 and NR2F2 inh conf -5.
COCCC(=O)NNS(=O)(=O)c1ccc(Cl)cc1 was read as NR5A2 inv ag -3, COUP-TFII inh 2, NCOA3 inh 17, NCOA2 inhibitor 0 and NCOA1 inh 9.
Screening CN1/C(=C\C(=O)C[n+]2cccc(Br)c2)C(C)(C)c2ccccc21 returned NR5A2 inv ag 25, COUP-TFII inh 36, NCOA3 inh 37, NCOA2 inhibitor 29 and NCOA1 inh 0.
Screening Cc1[nH]nc2c1C(c1ccccc1)N(c1ccccc1)C2=O (centres undefined) returned COUP-TFII inh -10 and NCOA2 inhibitor -61.
CCN1CCN(/C=N/c2nc3c(s2)CCCC3)CC1 was read as NR5A2 inv ag 56, COUP-TFII inh 51*, NCOA3 inh 59, NCOA2 inhibitor 39, NCOA1 inh 46, VP16 Luc counter 25* and NR2F2 inh conf 55*.
Cc1cc(C(=O)Nc2cnc3ccccc3c2)ccc1[N+](=O)[O-] was read as NR5A2 inv ag -183, COUP-TFII inh -43, NCOA3 inh -81, NCOA2 inhibitor -43 and NCOA1 inh -84.
COc1ccc2c(c1)C=C(CN1CCC(CO)(CCc3ccccc3)CC1)CO2 was read as NR5A2 inv ag 1, COUP-TFII inh -8, NCOA3 inh -1, NCOA2 inhibitor 5 and NCOA1 inh -7.
For O=C(NCC1CCN(C(=O)C(=O)c2cc3ccccc3o2)CC1)c1ccncc1 the results were COUP-TFII inh 3 and NCOA2 inhibitor 0.
CCCC(=O)NC(c1ccc(C(C)C)cc1)c1ccc2cccnc2c1O (centres undefined) was read as NR5A2 inv ag 35, COUP-TFII inh -4, NCOA3 inh 54, NCOA2 inhibitor 32 and NCOA1 inh -9.
For COc1ccc(CCNc2ncnc3sc(C)cc23)cc1OC the results were NR5A2 inv ag 46, COUP-TFII inh 79*, NCOA3 inh 26, NCOA2 inhibitor 36, NCOA1 inh 19, VP16 Luc counter -1 and NR2F2 inh conf 68*.
Screening O=C(NCCc1cn2ccccc2n1)c1cc(COc2ccc3ncccc3c2)on1 returned NR5A2 inv ag 17, COUP-TFII inh 64*, NCOA3 inh 33, NCOA2 inhibitor 2, NCOA1 inh 15, VP16 Luc counter -3 and NR2F2 inh conf 83*.
`O=C(NCC1CCN(C(=O)C(=O)c2cccs2)CC1)c1ccncc1` gave COUP-TFII inh 4 and NCOA2 inhibitor 9.
O=C(c1ccccc1)C1CCN(c2ncnc3sccc23)CC1 was read as COUP-TFII inh 74*, VP16 Luc counter 6 and NR2F2 inh conf 62*.
Cc1cc(C)cc(C(=O)Nc2ccc(NC(=O)Cc3ccccc3)cc2)c1 was read as NR5A2 inv ag -1, COUP-TFII inh 3, NCOA3 inh 10, NCOA2 inhibitor -7 and NCOA1 inh 14.
For C(/C=C\c1ccco1)=NN1CCN(Cc2cccc3ccccc23)CC1 the results were COUP-TFII inh -1 and NCOA2 inhibitor -25.
Screening CCOC(=O)C1CCN(CC(=O)Nc2c(C(=O)OC)[nH]c3ccc(Cl)cc23)CC1 returned NR5A2 inv ag 21, COUP-TFII inh 41*, NCOA3 inh 22, NCOA2 inhibitor 11, NCOA1 inh 2, VP16 Luc counter 4 and NR2F2 inh conf 32.
Screening CC(C)(C)c1ccc(-c2noc(CCC(N)=O)n2)cc1 returned NR5A2 inv ag 76*, COUP-TFII inh 85*, NCOA3 inh 59, NCOA2 inhibitor 83*, NCOA1 inh 51, VP16 Luc counter 72* and NR2F2 inh conf 88*.
C=C1C(=O)C23C(O)C1CCC2C12CCCC(C)(COC(C)=O)C1C(O)C3(O)OC2 (centres undefined) was read as NR5A2 inv ag 77*, COUP-TFII inh 48*, NCOA3 inh 74*, NCOA2 inhibitor 20, NCOA1 inh 77*, VP16 Luc counter 77* and NR2F2 inh conf 52*.
Screening O=C(NCc1ccccc1)[C@@H]1CCCN1C(=O)[C@H]1CCCN1C(=O)c1ccc(Cl)cc1 returned COUP-TFII inh -11 and NCOA2 inhibitor 10.
`O=C(Nc1ccn(Cc2ccccc2F)n1)c1ccc(COc2ccc(Br)cc2)cc1` gave NR5A2 inv ag 33, COUP-TFII inh 73*, NCOA3 inh 21, NCOA2 inhibitor 21, NCOA1 inh 11, VP16 Luc counter -11 and NR2F2 inh conf 47*.
`COC(=O)c1cc2c(c3c4ccccc4n(S(=O)(=O)c4cccc(C)c4)c13)C(=O)N(C)C2` gave COUP-TFII inh 19 and NCOA2 inhibitor -27.
